From ChEMBL document CHEMBL1201862, “PubChem BioAssay data set” (2004) come the findings set out here.

The campaign covered roughly 400,000 compounds. About 2,100 (0.53%) were called active. Roughly 14% stayed inconclusive and do not appear here. This is one part of a sample in which actives are shown more often than they occur. How the calls were made is not given here.

The target of this assay is Ataxin-2 (Homo sapiens) (UniProt Q99700). Nature of the assay: qHTS for Inhibitors of ATXN expression. Format: functional. For orientation: Quantitative high-throughput screening tests each substance at several concentrations.
Ataxin-2 (Homo sapiens), sequence (Q99700 whole entry): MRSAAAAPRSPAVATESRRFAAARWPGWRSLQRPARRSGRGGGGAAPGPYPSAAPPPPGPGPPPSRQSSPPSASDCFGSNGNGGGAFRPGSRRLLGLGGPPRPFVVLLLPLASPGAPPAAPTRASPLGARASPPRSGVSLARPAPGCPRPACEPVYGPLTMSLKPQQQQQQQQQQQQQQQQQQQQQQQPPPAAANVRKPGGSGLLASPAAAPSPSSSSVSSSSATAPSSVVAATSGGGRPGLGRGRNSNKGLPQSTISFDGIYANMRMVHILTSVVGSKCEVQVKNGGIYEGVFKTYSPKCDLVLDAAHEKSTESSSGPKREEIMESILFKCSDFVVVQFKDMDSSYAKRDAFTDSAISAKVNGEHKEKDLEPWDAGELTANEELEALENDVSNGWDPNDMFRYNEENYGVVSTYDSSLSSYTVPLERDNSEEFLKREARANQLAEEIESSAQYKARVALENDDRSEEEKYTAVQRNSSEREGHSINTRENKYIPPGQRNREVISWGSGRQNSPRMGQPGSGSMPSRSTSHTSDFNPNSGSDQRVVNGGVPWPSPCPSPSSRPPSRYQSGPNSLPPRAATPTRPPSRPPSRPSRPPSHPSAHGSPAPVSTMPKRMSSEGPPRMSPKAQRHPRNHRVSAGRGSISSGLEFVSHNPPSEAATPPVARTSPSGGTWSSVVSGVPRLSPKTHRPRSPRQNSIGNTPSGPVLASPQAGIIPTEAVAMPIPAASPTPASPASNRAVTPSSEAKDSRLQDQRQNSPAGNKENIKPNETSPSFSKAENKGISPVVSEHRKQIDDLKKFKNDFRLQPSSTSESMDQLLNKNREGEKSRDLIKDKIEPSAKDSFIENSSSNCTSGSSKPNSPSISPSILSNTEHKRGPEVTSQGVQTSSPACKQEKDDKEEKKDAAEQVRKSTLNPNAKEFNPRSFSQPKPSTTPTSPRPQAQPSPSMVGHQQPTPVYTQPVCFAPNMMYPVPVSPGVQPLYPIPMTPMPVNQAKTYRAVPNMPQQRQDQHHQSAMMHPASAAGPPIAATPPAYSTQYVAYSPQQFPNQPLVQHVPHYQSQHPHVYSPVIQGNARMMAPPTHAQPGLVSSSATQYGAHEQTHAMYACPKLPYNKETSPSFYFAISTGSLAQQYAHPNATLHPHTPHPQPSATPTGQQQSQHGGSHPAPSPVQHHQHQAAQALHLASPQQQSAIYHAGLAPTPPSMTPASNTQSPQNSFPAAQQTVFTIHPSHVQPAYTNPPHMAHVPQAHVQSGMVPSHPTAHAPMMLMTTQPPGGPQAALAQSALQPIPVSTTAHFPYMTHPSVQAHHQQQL
Take `O=C(NN/C=C1\C(=O)N(c2ccc(Cl)cn2)C(=O)c2ccccc21)c1ccncc1`: the Potency entry was “inactive”.

With `CC(C)OC(=O)c1ccc(NCc2cc(O)ccc2O)cc1`, the Potency is 29.9 µM (active).

Take `OC1(c2ccc(F)cc2)CCN(Cc2cccnc2)CC1`: the Potency result was “inactive”.

With `Cc1cc(=O)n2nc(N3CCCC3C(=O)Nc3ccc(C(C)C)cc3)sc2n1` (configuration not stated), the Potency result was “inactive”.

In the case of `NNC(=O)c1sccc1OCc1ccc(Cl)cc1Cl`, the Potency entry is “inactive”.

As to `Oc1nc2c(O)ncnc2nc1-c1ccccc1`, the Potency result is “inactive”.

On to `Cc1cc(/C=C2\NC(=S)NC2=O)c(C)n1-c1cccnc1`, for which the Potency entry is “inactive”.

On to `CN1C(=O)c2cccc3c(Br)ccc(c23)C1=O`, for which the Potency entry is “inactive”.

Consider `Cc1cc(C)cc(NC(S)=NCCN(C2CCCCC2)C2CCCC2)c1`, for which the Potency is 39.8 µM (active).

As to `COc1ccc(CNC(=O)CNS(=O)(=O)c2cccs2)cc1`, the Potency entry is “inactive”.

Turning to `c1cc2c(cc1C1CCCCC1)c1c3n2CCCNC3CCC1` (configuration not stated), the Potency is 39.8 µM (active).

For `O=S(=O)(Nc1nccs1)c1ccc(F)cc1`, the Potency entry was “inactive”.

Regarding `CCn1ccnc1CN1CCc2c([nH]c3ccccc23)C1CC(C)C` (configuration not stated), the Potency result is “inactive”.

Take `COc1ccc(C(=O)/C=C/c2cn(CC(O)CN(CC(C)C)CC(C)C)c3ccccc23)cc1` (configuration not stated): the Potency entry was “inactive”.

Turning to `COc1ccc(-c2cc(C(=O)NN)[nH]n2)cc1OC`, the Potency result was “inactive”.

Consider `N#Cc1cccc(NC(=O)CN2C(=O)NC(Cc3ccccc3)C2=O)c1` (configuration not stated), for which the Potency entry was “inactive”.

As for `O=C1OC(C(=O)Nc2ccc(Cl)c(C(F)(F)F)c2)Cc2ccccc21` (configuration not stated), the Potency result was “inactive”.

Take `Cc1nn(-c2ccccc2)c(C)c1C(=O)Oc1ccccc1`: the Potency entry was “inactive”.

With `COc1ccc(C(=O)CC2(O)C(=O)N(Cc3cccc(C(F)(F)F)c3)c3ccccc32)cc1` (configuration not stated), the Potency was 39.8 µM (active).

In the case of `Cc1nnc(SCc2cccc3ccccc23)s1`, the Potency entry is “inactive”.

Regarding `CCc1ccc(C2=C(C)C(N3CCC(C(=O)Nc4ccc(F)cc4)CC3)=NS2(=O)=O)cc1`, the Potency was 39.8 µM (active).

For `N#C/C(=N/Nc1ccc(OC(F)(F)F)cc1)C(N)=S`, the Potency is 10 µM (active).

For `N#Cc1c(N2CCCCC2)nc(N)c2c(N)nc3c(c12)CC(CCl)O3` (configuration not stated), the Potency result is “inactive”.

For the molecule `Cc1ccc(S(=O)(=O)NN2C(=O)c3ccccc3NC2c2ccccc2)cc1` (configuration not stated), the Potency is 35.5 µM (active).

For the molecule `CC1C(=O)C(C)C(c2cc(Cl)ccc2O)NC1c1cc(Cl)ccc1O` (configuration not stated), the Potency was 39.8 µM (active).

Turning to `CCOc1ncccc1C(=O)Nc1nc(C(C)(C)C)cs1`, the Potency is 39.8 µM (active).

On to `COCCCn1c(=N)c(C(=O)NC2CCCCC2)cc2c(=O)n3ccccc3nc21`, for which the Potency result is “inactive”.

Consider `COc1ccc(-c2cc(C(F)(F)F)nc(SCC(=O)Nc3ccc(C(C)=O)cc3)n2)cc1`, for which the Potency is 31.6 µM (active).

`CC(C)C[C@@H](CN1CCC[C@H]1CN1C(=O)C(=O)NC[C@@H]1Cc1ccccc1)N1C[C@H](Cc2ccccc2)N(CC2CCCCCC2)C(=O)C1=O`: the Potency was 20 µM (active).

Consider `Nn1c(SCC(=O)Nc2c(F)cc(F)cc2Br)nnc1C1CCCCC1`, for which the Potency result is “inactive”.

For `CSc1nc2sc3c(c2c(=O)n1CC(C)C)CC(C)(C)OC3`, the Potency entry was “inactive”.

For the molecule `Nc1nnc(-c2cc3ccccc3oc2=O)s1`, the Potency entry is “inactive”.

Turning to `CN(C)CCCN(C(=O)c1cccs1)c1nc2cc3c(cc2s1)OCO3`, the Potency result is “inactive”.

`COc1ccc(CNC(=O)C[S+]([O-])Cc2nc(-c3ccc(C)cc3)oc2C)cc1` (configuration not stated): the Potency entry is “inactive”.

As for `COc1cc(CNCCc2c[nH]c3ccccc23)ccc1OCc1ccc(F)cc1`, the Potency was 35.5 µM (active).

Consider `CN(Cc1ccccc1)S(=O)(=O)c1ccc(N2CCOCC2)nc1`, for which the Potency result is “inactive”.

`NC(=S)NN=Cc1nccc2c(N)cccc12`: the Potency was 8.91 µM (active).

Consider `CCCSc1nc2c(c(=O)[nH]c(=O)n2C)n1Cc1ccccc1`, for which the Potency result was “inactive”.

For the molecule `CCN(CC)C(=O)C1=C(C)N(Cc2ccc(C(C)(C)C)cc2)C(=O)C(CC(=O)NC(c2ccccc2)c2ccccc2)C1` (configuration not stated), the Potency is 28.2 µM (active).

In the case of `O=C(NC1CCCCC1)c1cccc2c1C(=O)c1ccc(N3CCC(Cc4ccccc4)CC3)cc1S2(=O)=O`, the Potency entry is “inactive”.

In the case of `COc1ccc(NC(=S)N2CCC(C(=O)c3ccc(Cl)cc3)CC2)cc1`, the Potency result was “inactive”.

With `COc1cccc(C2NC(=O)CCC2[N+](=O)[O-])c1` (configuration not stated), the Potency entry was “inactive”.

For the molecule `Cc1cccc(-n2cnc3cc(C(=O)NCCN4CCOCC4)ccc32)c1`, the Potency entry was “inactive”.

For the molecule `CCCS(=O)(=O)c1c(S(=O)(=O)CCC)c2cc(-c3ccncc3)ccn2c1C(=O)OC`, the Potency result is “inactive”.

Take `O=C(O)c1cc2c(ncc3c(=O)n(-c4ccccc4)[nH]c32)s1`: the Potency result was “inactive”.

As to `Cc1cccc(N2C(=O)c3cccc4c(N(C)CCO)ccc(c34)C2=O)c1`, the Potency result was “inactive”.

As for `CCOCCCn1c(=N)c(C(N)=S)cc2c(=O)n3cccc(C)c3nc21`, the Potency result was “inactive”.

On to `CC(C)CCNC(=O)c1cc2c(=O)n3ccccc3nc2s1`, for which the Potency entry is “inactive”.

Regarding `COc1ccc(-c2cc(C(F)(F)F)n3nc(C(=O)NCCN4CCOCC4)cc3n2)cc1`, the Potency entry was “inactive”.

As for `CC(C)(C)c1ccc(C(=O)NCCn2c(N)c(C#N)c3nc4ccccc4nc32)cc1`, the Potency result is “inactive”.

Turning to `COc1cc(C(=O)NCCCNc2nc3cc(C)c(C)cc3cc2C#N)cc(OC)c1OC`, the Potency result is “inactive”.

`CC(C)NS(=O)(=O)c1ccc(NC(=O)C(C)OC(=O)C2CCC2)cc1` (configuration not stated): the Potency entry was “inactive”.

Turning to `CCC(C)Sc1cccc(-c2nc3cnccn3c2NC2CCCCC2)c1` (configuration not stated), the Potency result is “inactive”.

Turning to `CCOc1ccc(C2c3c(-c4ccc(C)cc4)n[nH]c3C(=O)N2c2ccc(Cl)cc2)cc1` (configuration not stated), the Potency was 39.8 µM (active).

As for `Cc1ccc(OCCSc2nc3ccccc3n2CC(=O)N2CCCCC2)c(C)c1`, the Potency was 35.5 µM (active).

For `Cc1cc(NC(=O)COC(=O)c2cccc(O)c2)no1`, the Potency entry was “inactive”.

On to `OCCN1CCN(c2ncnc3c2ncn3[C@H]2CN(Cc3ccc(-c4ccccc4)cc3)C[C@@H](CO)O2)CC1`, for which the Potency is 39.8 µM (active).

On to `CC(=O)NCCc1nc2cc(NC(=O)c3cccs3)ccc2n1C`, for which the Potency result was “inactive”.

With `CC(C)=CCC/C(C)=C/CNC(=O)C[C@H]1C[C@H](C(=O)N(C(C)C)C(C)C)[C@@]2(C)c3[nH]c4cc(CCC(=O)N(C)C)ccc4c3CCN2C1=O`, the Potency is 20 µM (active).

With `CCN(CC)C(=O)c1ccc2c3c(cccc13)C(=O)N(CCc1ccc(OC)c(OC)c1)C2=O`, the Potency is 28.2 µM (active).

As for `Cc1ccc(N2CCN(S(=O)(=O)c3nnc(NC(=O)c4ccco4)s3)CC2)cc1`, the Potency entry was “inactive”.

With `N#Cc1c(N)n(CCOC(=O)c2ccc(Cl)cc2)c2nc3ccccc3nc12`, the Potency result was “inactive”.

Take `NC(=NOC(=O)Cc1ccccc1[N+](=O)[O-])c1cccc(Br)c1`: the Potency result was “inactive”.

On to `COc1ccc(S(=O)(=O)NCc2ccco2)cc1C(=O)N1CCOCC1`, for which the Potency entry is “inactive”.

For `O=C(NCc1ccc(Cl)c(Cl)c1)C1CCCC1`, the Potency entry is “inactive”.

As for `CCN1C(=O)c2cccc3c(S(=O)(=O)N4CCNCC4)ccc1c23`, the Potency entry was “inactive”.

For `CCCc1c(C(=O)N/N=C/c2ccc(OCc3ccc(F)cc3)cc2)nnn1-c1nonc1N`, the Potency result was “inactive”.

Consider `COc1cccc(NC(=O)N(Cc2cn(C)c3ccccc23)C2CCCCCC2)c1`, for which the Potency is 39.8 µM (active).

With `OC(CN1CCOCC1)(c1ccccc1)c1ccccn1` (configuration not stated), the Potency entry was “inactive”.

In the case of `CCOC(=O)c1c(-c2ccccc2)nnn1-c1nc(OCC)nc(N2CCCCC2)n1`, the Potency is 39.8 µM (active).

Regarding `O=C(COCc1cc(-c2ccco2)on1)NC1CCCCC1`, the Potency result is “inactive”.

For the molecule `C#Cc1ccc(CN2CCC(Oc3cc(C(=O)NC4CC4)ccc3OC)CC2)cc1`, the Potency entry is “inactive”.

With `O=[N+]([O-])c1cccc(Nc2c3ccccc3nc3ccccc23)c1`, the Potency result was “inactive”.

`COc1ccc(Nc2cc(C(=O)NCCCN(C)Cc3ccccc3)c3ccccc3n2)c(OC)c1`: the Potency was 14.1 µM (active).

As for `COc1cc(/C=N/Nc2ccccn2)cc(OC)c1O`, the Potency entry is “inactive”.

Take `Cc1ccc(C(=O)Sc2cccccc2=O)cc1`: the Potency is 2.51 µM (active).

For the molecule `O=C(NNc1ccccc1Br)C(O)(c1cccc(C(F)(F)F)c1)c1cccc(C(F)(F)F)c1`, the Potency is 20 µM (active).

As for `COC(=O)C1=C(C)N(c2ccc(OC)cc2)C(C)=C(C(=O)OC)C1c1ccccc1`, the Potency result was “inactive”.

As to `O=C(CCCSc1nc(O)c2ccccc2n1)c1ccccc1`, the Potency entry was “inactive”.

As to `N#CC1=C(N)Oc2cc(O)c(Cl)cc2C1c1ccccc1F` (configuration not stated), the Potency result was “inactive”.

Turning to `CC[n+]1c(/C=C/C=C/N(C(C)=O)c2ccccc2)sc2ccccc21`, the Potency was 35.5 µM (active).

As for `COC(=O)c1ccc(N2C(c3cc(OC)cc(OC)c3)=Cc3ccc(-c4ccc(C(N)=O)cc4)cc3C2CC(=O)C2CC2)cc1` (configuration not stated), the Potency result is “inactive”.

Take `O=C1C2CC(O)CN2C(=S)N1Cc1ccccc1` (configuration not stated): the Potency result is “inactive”.

For the molecule `N#Cc1c2ccc(O)cc2n2ccccc12`, the Potency result is “inactive”.

Consider `CC1(C)C/C(=N\NC(=S)Nc2ccccc2F)c2cc(O)ccc2O1`, for which the Potency entry is “inactive”.

As to `COc1ccc(CSc2nc3ccncc3n2Cc2nc(-c3ccc(OC)c(OC)c3)oc2C)cc1`, the Potency was 39.8 µM (active).

Consider `O=c1c2sccc2nc(SCc2cc(=O)n3cc(Cl)ccc3n2)n1Cc1ccccn1`, for which the Potency entry was “inactive”.

Regarding `COc1ccc(C(=O)COc2ccccc2C#N)cc1`, the Potency entry is “inactive”.

On to `O=C1OCCN1C(=O)[C@H]1[C@H](c2ccc(F)cc2)C(c2cccc(Cl)c2)=NN1c1ccccc1`, for which the Potency result is “inactive”.

In the case of `O=C(O)/C=C/c1cn(-c2ccccc2)nc1-c1cccs1`, the Potency result was “inactive”.

`COc1cc(/C=C2\C(=N)N3N=C(CC(=O)N4CCCCC4)SC3=NC2=O)cc(OC)c1O`: the Potency result is “inactive”.

Regarding `Cc1ccc(S(=O)(=O)N(CC(O)Cn2c3ccccc3c3ccccc32)c2cccc(C(=O)NCCO)c2)cc1` (configuration not stated), the Potency was 35.5 µM (active).

As for `CCOc1ccc(NCc2cccn2-c2nnc(N3CCC(C(=O)NCCCN4CCCCC4CC)CC3)s2)cc1` (configuration not stated), the Potency is 22.4 µM (active).

`COCCNc1nc2c(-c3cccc(C(F)(F)F)c3)nnn2c2ccccc12`: the Potency entry was “inactive”.

In the case of `CC(NS(=O)(=O)c1ccc(Cl)c(Cl)c1)C(=O)OCC(=O)Nc1ccc2c(c1)OCO2` (configuration not stated), the Potency entry is “inactive”.

Regarding `COc1ccc(C(=O)/C(=C\c2ccco2)N2C=CC=CC2=C(C#N)C#N)cc1`, the Potency was 1.78 µM (active).

On to `CCOC(=O)c1s/c(=N\C(=O)/C=C/c2cccs2)n(C)c1C`, for which the Potency result was “inactive”.

With `Cc1ccc(S(=O)(=O)N2CCOCC2)cc1C(=O)N1C(=O)c2cccc(N)c2C1=O`, the Potency result is “inactive”.

For the molecule `CC(=O)c1cn(Cc2ccccc2)c(=O)n(Cc2ccc(F)cc2)c1=O`, the Potency result was “inactive”.

On to `CN(CCO)c1nc(NCc2ccccc2)c2cnn(C)c2n1`, for which the Potency result was “inactive”.

In the case of `COc1cc(/C=C(\C#N)c2nc3ccccc3[nH]2)ccc1OCc1ccc(F)cc1`, the Potency result was “inactive”.

For `CCOc1ccc(-n2c(C)cc(C(=O)CCl)c2C)cc1`, the Potency was 29.9 µM (active).
